# The entries come from a sample that favours hits as a whole.
# TbREL1 inh: TbREL1 RNA ligase inhibitors, primary screen, biochemical, FRET fluorescence | TbREL1 RNA ligation | inhibition, % at 9.66 µM | 0.49% of 89,000 active;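 active means inhibition above the mean inhibition across all screened compounds plus 3 SD, cut at about 11% in these data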;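 further: 0% = plate median of test wells and 100% = NSC42067 control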
# Target sequence (P86926 whole entry, looked up): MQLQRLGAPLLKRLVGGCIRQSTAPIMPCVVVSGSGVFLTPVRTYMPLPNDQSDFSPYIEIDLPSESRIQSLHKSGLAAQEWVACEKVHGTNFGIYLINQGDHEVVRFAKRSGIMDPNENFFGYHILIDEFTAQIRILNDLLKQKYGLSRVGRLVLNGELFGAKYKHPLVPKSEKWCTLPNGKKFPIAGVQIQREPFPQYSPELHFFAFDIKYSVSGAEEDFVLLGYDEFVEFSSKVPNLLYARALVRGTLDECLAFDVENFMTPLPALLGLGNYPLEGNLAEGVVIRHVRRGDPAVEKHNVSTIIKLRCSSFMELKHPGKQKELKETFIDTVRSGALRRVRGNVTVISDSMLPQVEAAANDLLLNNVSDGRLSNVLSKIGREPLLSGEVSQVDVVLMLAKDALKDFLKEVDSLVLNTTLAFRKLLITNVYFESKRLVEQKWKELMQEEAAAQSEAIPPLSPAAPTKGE
# TbREL1 confirm: TbREL1 RNA ligase inhibitors, confirmation, biochemical, FRET fluorescence, triplicate; TbREL1 RNA ligation; 37% of 390 active; inhibition, % at 9.66 µM; shares compounds with TbREL1 inh; AID 1117282, 2014;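 active means mean inhibition across replicates above a set limit taken from the earlier primary screen, cut at about 11% in these data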;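 further: 0% = REL1 with substrate and DMSO and 100% = REL1 plus control inhibitor NSC42067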
# * hit, by the source's call.
SMILES,TbREL1 inh,others
CCc1ccc(NC(=O)C[n+]2cc(-c3ccc(C)cc3)n3c2CCC3)cc1,13*,TbREL1 confirm=14*
O=C(NCCN1CCC(Cc2ccccc2)CC1)C1CCCN(S(=O)(=O)c2ccc(Cl)s2)C1 (centres undefined),6,
Cn1c(SCCc2ccccc2)nnc1-c1ccco1,0,
COC(=O)C1=C(C)N(Cc2ccccc2C(F)(F)F)C(=NCc2ccc3c(c2)OCO3)NC1c1cccc(Cl)c1 (centres undefined),14*,TbREL1 confirm=14*
COc1ccc(F)c(-c2nc(CN3CCN(C(=O)c4ccco4)CC3)c(C)o2)c1,-3,
Cc1ccc(OCCOCCN2CCN(C)CC2)c(C(C)(C)C)c1,-1,
COc1ccccc1C(C(=O)c1ccccc1)c1ccc2ccccc2c1 (centres undefined),3,
CCC(=O)c1ccccc1OCCCN1CCC(Cc2ccccc2)CC1,11*,TbREL1 confirm=11*
O=C(NCCCN1CCN(c2ccc(F)cc2)CC1)NCc1ccccc1,3,
CC(C)(C)c1ccc(C(=O)Nc2cc(Cl)c(Cl)cc2C(=O)O)cc1,-2,
COC(=O)C1=C(C)N(Cc2cccc(C(F)(F)F)c2)C(=NCc2ccccc2C(F)(F)F)NC1c1ccccc1C(F)(F)F (centres undefined),16*,TbREL1 confirm=24*
O=C(COc1ccc(F)c(Cl)c1)N[C@H]1CCCN(CC2CC2)C1,-6,
Cc1ccc(-n2c(COc3ccccc3)nnc2SCC(=O)Nc2ccccc2-c2ccccc2)cc1,4,
Cc1ccc(-n2c(SCC(=O)Nc3ccccc3-c3ccccc3)nnc2-c2ccccc2)cc1,-1,
O=c1cc(CN2CCCc3ccccc32)nc2sccn12,3,
O=C(CSc1nnc(COc2ccccc2)n1-c1ccc(Cl)cc1)Nc1ccccc1-c1ccccc1,1,
COc1cccc(OC)c1NC(=O)OCCN1CCCC12CCC(c1ccccc1)CC2 (centres undefined),-1,
COC(=O)C1=C(C)N(C)C(=NCc2ccc(C(F)(F)F)cc2)NC1c1ccc(C(F)(F)F)cc1 (centres undefined),7,
O=C(Nc1ccc(F)cc1Cl)C1CCCN1S(=O)(=O)c1cccc2cccnc12 (centres undefined),5,
O=C(c1cc2ccccc2o1)N1CCN=C1SCc1cccc(F)c1,0,
O=C(CNS(=O)(=O)c1ccc(Br)s1)N1CCN(c2ccccn2)CC1,-3,
Cc1ccc(OCCN2CCN(C)CC2)c([N+](=O)[O-])c1,12*,TbREL1 confirm=6
COc1ccc(C(C(=O)N(C)C2CCCC2)N(Cc2ccc(F)cc2)C(=O)c2cc(C)[nH]n2)cc1OC (centres undefined),4,
CCOc1cc(/C=N/Nc2nncc(-c3ccccc3)n2)ccc1O,0,
O=C(Nc1ccc(Cl)cc1Cl)OC1CCC12CCC(c1ccccc1)CC2 (centres undefined),5,
SMILES,TbREL1 inh,others
Cn1c(Cc2cccs2)nnc1SCC(=O)Nc1ccc2cn[nH]c2c1,1,
CC1CN(S(=O)(=O)c2ccc(C(=O)Nc3ccc(S(=O)(=O)N4CCOCC4)cc3)cc2)CC(C)O1 (centres undefined),-1,
CCCC1CCC2(CCCN2CCOC(=O)Nc2ccc(Br)cc2)CC1 (centres undefined),8,
O=C(CCN1CCOCC1)N/N=C/c1cc(Br)cc(Br)c1O,3,
COc1ccc(NC(=O)NC2CCN(S(=O)(=O)c3ccc(F)cc3)CC2)cc1OC,-1,
COCCCNC(=O)C[C@H]1C[C@@]2(C(=O)OC)C(=C[C@H](COCc3ccccc3)O[C@@H]2C)N(Cc2cccc3ccccc23)C1=O,-3,
COC(=O)C1=C(C)N(CCCC(=O)O)C(=O)NC1c1ccc(C(F)(F)F)cc1 (centres undefined),1,
CCCC1CCC2(CC1)CCC2OC(=S)Nc1cccc(I)c1 (centres undefined),-1,
O=C(CSc1nnc(COc2ccc(Cl)cc2)n1Cc1ccco1)Nc1ccc2c(c1)OCO2,11,
COC(=O)C1=C(C)N(Cc2cccc(C(F)(F)F)c2)C(=NCc2cc(OC)c(OC)c(OC)c2)NC1CCc1ccccc1 (centres undefined),12*,TbREL1 confirm=20*
O=C(C[n+]1cc2ccccc2c2ccccc21)c1ccccc1,13*,TbREL1 confirm=9
Cc1ccc(S(=O)(=O)N2CCC(c3nc4ccccc4o3)CC2)s1,7,
COc1cccc(-c2nnc(SCC(=O)Nc3ccc(Oc4ccccc4)cc3)n2Cc2ccco2)c1,1,
O=C(CSc1nnc(Cn2c(=O)sc3ccccc32)n1-c1ccccc1)N1CCCC1,1,
CCCCCCSc1ccc(-c2nc3ccc(Cl)cn3c2NCCCC)cc1OC,-1,
Cc1ccc(-n2c3c(c(O)c(-c4ccccc4)c2=O)C(=O)CC(C)(C)C3)cc1,-1,
Cc1c(NC(=O)CN2CCN(c3ccccc3)CC2)c(=O)n(-c2ccccc2)n1C,3,
CC(=O)c1ccc(-c2cc(C(C)=O)c3n(c2=O)CCC3)cc1,-2,
O=C(c1ccc(-c2ccccc2)cc1)N1CCC(C(=O)N2CCCC2)CC1,3,
O=C(Cn1cnc2c(OCc3ccccc3)ncnc21)NCCN1CCOCC1,0,
Cc1cc(Oc2cccnc2)ccc1NC(=O)Cc1cn(C)c2ccccc12,0,
CCOC(=O)N1CCN(C(=O)C[C@H]2C[C@@]3(C(=O)OC)C(=C[C@H](C4CCCC4)O[C@@H]3C)N(CCC3=CCCCC3)C2=O)CC1,-1,
CC(=O)/C(N=Nc1ccc(C(=O)O)cc1[N+](=O)[O-])=C(\C)O,12*,TbREL1 confirm=8
CCn1c(SCC(=O)NN=Cc2c(C)nn(-c3ccccc3)c2C)nnc1-c1ccc(OC)c(OC)c1,0,
COC(=O)C1=C(C)N(Cc2ccccc2C(F)(F)F)C(=NCc2ccc(OC)cc2)NC1c1cccc(Cl)c1 (centres undefined),19*,TbREL1 confirm=18*
SMILES,TbREL1 inh,others
CCCCN(C)c1c2c(nc3ncnn13)CCCC2,7,
CS(=O)(=O)N1c2ccccc2C[C@H]1Cc1cc2ccccc2o1,12*,TbREL1 confirm=-1
CCOc1ccc(-n2c(SCC(=O)c3ccc4ccccc4c3)nnc2-c2ccco2)cc1,-1,
O=C(c1ccccc1)c1nnc(-c2ccccc2F)o1,2,
COc1ccc(-c2nn3c(COc4ccccc4)nnc3s2)cc1OC,0,
COC(=O)C1=C(C)N(CCCC(=O)O)C(=O)NC1c1ccc2c(c1)OCO2 (centres undefined),2,
CCOC(=O)C1CCCN(S(=O)(=O)c2cc3c(cc2Br)CCN3C(=O)CC)C1 (centres undefined),-3,
COC(=O)c1ccc(NC(=O)COc2ccc(N(C)S(=O)(=O)c3ccc(C)cc3)cc2)cc1,0,
CC1(C)CC(=O)N(CC(=O)N2CCN(Cc3ccccc3)CC2)c2ccccc2S1(=O)=O,-1,
C[C@H](NS(=O)(=O)c1ccc([N+](=O)[O-])cc1)C(=O)NCCNC(=O)[C@@H](C)NS(=O)(=O)c1ccc([N+](=O)[O-])cc1,4,
COc1ccc(-c2nn3cnnc3s2)cc1OC,11*,TbREL1 confirm=4
O=C1CC(N2CCN(S(=O)(=O)c3ccccc3)CC2)C(=O)N1c1ccccc1 (centres undefined),2,
CC(C)c1ccc(NC(=O)O[C@@H]2CC[C@@]34CCCN3C(=O)CCC[C@H]4C2)cc1,1,
CN(C)CCCN(C(=O)c1ccc(S(=O)(=O)N2CCCCCC2)cc1)c1nc2c(F)cccc2s1,8,
COc1cccc(NC(=O)NC2CCCCN(Cc3ccc(C)cc3)C2=O)c1 (centres undefined),-3,
CC(C)C(N)c1csc(NC(=O)Nc2ccccc2C(C)(C)C)n1 (centres undefined),13*,TbREL1 confirm=9
O=C(O)CCC(=O)Nc1cccc2cccnc12,11*,TbREL1 confirm=5
CCC(=O)N1CCc2cc(Br)c(S(=O)(=O)NCc3ccccc3OC)cc21,0,
